Laboratory results taken from PubChem BioAssay AID1159580 (chemical genetic matrix, 2015).
Out of some 5,500 compounds screened, about 2,000 (36%) were called active. Inconclusive results (about 18%) are left out. Cut-off read from the data, not from the text of the source: active = normalized growth mostly below about 0.91 (no sharp cut-off); inconclusive = no clear call, values can overlap the other calls; inactive = mostly above about 0.92. This is one part of the list.

Experiment: chemical genetic growth profiling, strain panel (AID 1159580);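 note: tested at 20 µM; growth read once vehicle control cultures reached saturation at 30 °C; 1 = growth at the plate median or of vehicle wells; lower values mean less growth of the strain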
Settings: S. cerevisiae deletion strains, growth OD
[1] = locus YAL013W, strain DEP1, hits give low values
[2] = locus YBR229C, strain ROT2, hits give low values
[3] = locus YDL101C, strain DUN1, hits give low values
[4] = locus YEL061C, strain CIN8, hits give low values
[5] = locus YHR030C, strain SLT2, hits give low values
[6] = locus YJR043C, strain POL32, hits give low values
[7] = locus YKL190W, strain CNB1, hits give low values
[8] = locus YLR039C, strain RIC1, hits give low values
[9] = locus YLR262C, strain YPT6, hits give low values
[10] = locus YMR307W, strain GAS1, hits give low values
[11] = locus YNL128W, strain TEP1, hits give low values
[12] = locus YNL153C, strain GIM3, hits give low values
[13] = locus YNL322C, strain KRE1, hits give low values
[14] = locus YPL055C, strain LGE1, hits give low values
[15] = locus YAL040C, strain CLN3, hits give low values
[16] = locus YCL061C, strain MRC1 (second series), hits give low values
[17] = locus YDR150W, strain NUM1, hits give low values
[18] = locus YDR363W, strain ESC2, hits give low values
[19] = locus YER002W, strain NOP16, hits give low values
[20] = locus YGR078C, strain PAC10, hits give low values
[21] = locus YGR229C, strain SMI1, hits give low values
[22] = locus YJR075W, strain HOC1, hits give low values
[23] = locus YMR263W, strain SAP30, hits give low values
[24] = locus YNL175C, strain NOP13, hits give low values
[25] = locus YNL197C, strain WHI3, hits give low values
[26] = locus YNL224C, strain SQS1, hits give low values
[27] = locus YOR083W, strain WHI5 (second series), hits give low values
[28] = locus YPL241C, strain CIN2, hits give low values

Measured: normalized growth

CC1=CC(=O)C2=C(C)CC[C@@H]3[C@H](OC(=O)[C@H]3C)[C@@H]12
inactive: [1] 1 | locus YBR021W, strain FUR4, hits give low values 0.965 | [2] 0.987 | locus YCL029C, strain bik1, hits give low values 0.975 | locus YDL035C, strain GPR1, hits give low values 0.998 | locus YDL074C, strain BRE1, hits give low values 0.986 | [3] 0.995 | locus YDL185W, strain tfp1, hits give low values 0.978 | locus YDL192W, strain arf1, hits give low values 1.01 | locus YDR101C, strain arx1, hits give low values 0.981 | locus YDR162C, strain NBP2, hits give low values 1.01 | locus YDR318W, strain mcm21, hits give low values 1 | locus YDR388W, hits give low values 0.981 | locus YDR502C, strain sam2, hits give low values 0.983 | [4] 0.997 | locus YER110C, hits give low values 0.979 | locus YER155C, strain BEM2, hits give low values 0.987 | locus YER167W, strain BCK2, hits give low values 0.992 | locus YGL078C, strain dbp3, hits give low values 0.977 | locus YGL086W, strain mad1, hits give low values 0.979 | locus YGL248W, strain PDE1, hits give low values 1.01 | locus YGR135W, strain pre9, hits give low values 0.997 | locus YGR252W, strain gcn5, hits give low values 1.07 | [5] 0.99 | locus YHR079C, strain IRE1 (second series), hits give low values 0.985 | locus YHR094C, strain hxt1, hits give low values 0.991 | locus YHR129C, strain ARP1, hits give low values 0.997 | locus YHR200W, strain rpn10, hits give low values 0.998 | locus YIL066C, strain RNR3, hits give low values 0.999 | locus YIL073C, strain SPO22, hits give low values 0.99 | locus YIL125W, strain kgd1, hits give low values 0.986 | locus YIR030C, strain dcg1, hits give low values 0.985 | locus YJL095W, strain BCK1, hits give low values 1.04 | locus YJL134W, strain LCB3, hits give low values 0.992 | locus YJL168C, strain set2, hits give low values 0.984 | locus YJL187C, strain SWE1 (second series), hits give low values 1.01 | [6] 1.01 | locus YKL009W, strain mrt4, hits give low values 1 | locus YKL068W, hits give low values 0.985 | locus YKL085W, strain MDH1 (second series), hits give low values 0.995 | locus YKL085W, strain MDH1, hits give low values 0.995 | [7] 1.01 | locus YKR001C, strain vps1, hits give low values 0.965 | [8] 1.02 | locus YLR058C, strain SHM2, hits give low values 1 | locus YLR102C, strain apc9, hits give low values 0.981 | [9] 1.01 | locus YLR268W, strain sec22, hits give low values 0.976 | locus YLR330W, strain CHS5, hits give low values 0.993 | locus YLR342W, strain FKS1 (second series), hits give low values 0.989 | locus YLR371W, strain rom2, hits give low values 0.959 | locus YLR418C, strain cdc73, hits give low values 1.01 | locus YML016C, strain PPZ1, hits give low values 0.99 | locus YML032C, strain rad52, hits give low values 1.01 | locus YML124C, strain tub3, hits give low values 0.989 | locus YMR078C, strain ctf18, hits give low values 1 | locus YMR223W, strain ubp8, hits give low values 1.03 | [10] 1 | locus YNL067W, strain RPL9B, hits give low values 1.02 | [11] 0.984 | [12] 1.01 | locus YNL233W, strain BNI4, hits give low values 1 | locus YNL250W, strain rad50, hits give low values 0.995 | locus YNL271C, strain bni1, hits give low values 0.984 | locus YNL298W, strain CLA4, hits give low values 0.99 | locus YNL307C, strain MCK1, hits give low values 0.971 | [13] 1 | locus YNR052C, strain pop2, hits give low values 0.996 | locus YOL012C, strain htz1 0.989 | locus YOL147C, strain pex11, hits give low values 0.987 | locus YOR061W, strain CKA2, hits give low values 0.992 | locus YOR069W, strain VPS5, hits give low values 0.986 | locus YOR136W, strain idh2, hits give low values 0.971 | locus YOR144C, strain elg1, hits give low values 0.988 | locus YOR184W, strain ser1, hits give low values 0.974 | locus YOR316C, strain cot1, hits give low values 0.984 | [14] 0.999 | locus YPR119W, strain clb2, hits give low values 1 | locus YPR141C, strain kar3, hits give low values 0.98 | locus YPR163C, strain tif3, hits give low values 0.978 | locus YPR167C, strain met16, hits give low values 1.02 | strain wtn01, hits give low values 0.971

N#C/C(=C\c1ccc(O)c(O)c1)C(=O)NCCc1ccccc1
inactive: [15] 0.986 | [16] 0.987 | [17] 0.988 | [18] 1 | [19] 0.995 | [20] 1.01 | [21] 0.952 | [22] 0.99 | [23] 1 | [10] 1.01 | [11] 0.999 | [24] 1 | [25] 1 | [26] 0.998 | [13] 1 | [27] 0.994 | [28] 0.996

N#C/C(=C\c1ccc(O)c(O)c1)C(=O)c1ccc(O)c(O)c1
inactive: [15] 1 | [16] 0.995 | [17] 0.997 | [18] 0.994 | [19] 1.02 | [20] 0.99 | [21] 1.03 | [10] 0.99 | [12] 1.04 | [24] 0.961 | [25] 0.994 | [26] 1 | [13] 0.99 | [27] 0.999 | [28] 0.991

CC(C)(C)c1cc(C=C(C#N)C#N)cc(C(C)(C)C)c1O
active: [25] 0.884 | [27] 0.85
inactive: [15] 0.965 | [16] 1.01 | [17] 1.01 | [18] 1.03 | [19] 1.02 | [21] 1.02 | [10] 0.999 | [11] 0.973 | [12] 0.821 | [24] 0.943 | [26] 0.931 | [28] 1

COc1cc(C=C(C#N)C#N)cc(O)c1O
inactive: [1] 1.01 | [15] 0.941 | [16] 0.979 | [18] 0.997 | [19] 1 | [20] 0.982 | [23] 0.993 | [10] 0.993 | [11] 0.968 | [24] 0.972 | [25] 0.978 | [26] 0.969 | [27] 0.997 | [14] 1.01

COc1cc(/C=C(\C#N)C(N)=S)cc(OC)c1OC
active: [4] 0.674 | [5] 0.476 | [7] 0.71 | locus YLR085C, strain ARP6, hits give low values 0.377 | locus YML094W, strain GIM5, hits give low values 0.86 | locus YNR030W, strain Alg12, hits give low values 0.761 | [28] 0.558
inactive: [1] 0.979 | [2] 1.02 | locus YCL061C, strain MRC1, hits give low values 1 | [3] 0.943 | locus YDL134C, strain PPH21, hits give low values 0.943 | [17] 0.961 | [20] 0.977 | locus YHR087W, strain rtc3, hits give low values 0.986 | locus YJL187C, strain SWE1, hits give low values 0.942 | [6] 0.986 | [22] 0.983 | [8] 0.854 | locus YLR058C, strain SHM2 (second series), hits give low values 1.01 | [9] 0.832 | locus YMR219W, strain ESC1, hits give low values 1.02 | [23] 0.982 | [10] 1.15 | [12] 0.989 | locus YNL298W, strain CLA4 (second series), hits give low values 0.886 | [13] 0.987 | [14] 0.966 | locus YPR135W, strain CTF4, hits give low values 0.756

N#C/C(=C/c1ccc(O)c(O)c1)C(N)=S
active: [18] 0.73
inactive: [1] 0.959 | [15] 0.973 | [16] 0.997 | [19] 0.995 | [20] 0.995 | [21] 0.972 | [23] 0.956 | [10] 1 | [12] 0.988 | [24] 0.977 | [25] 0.98 | [26] 0.985 | [27] 0.958 | [28] 0.975

N#C/C(=C\c1ccc(O)c(O)c1)C(=O)NCCCc1ccccc1
inactive: [15] 0.98 | [16] 1 | [17] 0.991 | [18] 1.01 | [19] 0.993 | [20] 1 | [21] 0.941 | [10] 0.996 | [11] 0.996 | [24] 0.998 | [25] 1.01 | [26] 1 | [13] 1 | [27] 1.01 | [14] 0.991

N#CC(C#N)=Cc1ccc(O)c(O)c1
inactive: [1] 1 | [15] 1.01 | [16] 1 | [17] 0.998 | [18] 1.02 | [19] 0.992 | [21] 0.982 | [22] 0.959 | [10] 0.988 | [24] 0.998 | [25] 0.995 | [26] 0.998 | [27] 1.03

N#CC(C#N)=Cc1cc(O)c(O)c(O)c1
inactive: [15] 0.951 | [16] 0.998 | [17] 0.988 | [18] 1 | [19] 0.996 | [21] 0.97 | [23] 0.996 | [10] 0.995 | [11] 0.986 | [12] 0.975 | [24] 1.01 | [25] 1.01 | [26] 0.999 | [27] 0.995 | [28] 0.999

COc1cc(/C=C(\C#N)C(=O)c2ccc(O)c(O)c2)cc(I)c1O
inactive: [1] 1.02 | [15] 1.03 | [16] 1.02 | [18] 1.02 | [19] 1 | [21] 0.971 | [23] 1.02 | [10] 1.03 | [11] 1.01 | [12] 1.02 | [24] 0.984 | [25] 1.04 | [26] 1 | [13] 1.03 | [27] 1.02

N#C/C(=C\c1ccc(O)c(O)c1)C(=O)NCCCNC(=O)/C(C#N)=C/c1ccc(O)c(O)c1
inactive: [15] 0.994 | [16] 1.01 | [18] 0.999 | [19] 0.987 | [20] 0.992 | [10] 0.982 | [24] 1.01 | [25] 0.988 | [26] 1 | [13] 0.981 | [27] 1.01 | [28] 0.997
active: [21] 0.758
